Results reported in PubChem BioAssay.
“And” between values parts separate entries of the source, which are not always exact repeats. Equal entries are not always repeated. The source made the active and inactive calls.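 How the source made its calls, unless noted: active means mean z-score across replicates of 1.96 or higher in either the MELAS or the Rieske mutant cell line; inactive means the rest.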

Legend:
[1] = Wnt pathway potentiators raising nuclear beta-catenin – imaging, WNT3A-conditioned medium, mouse C2C12, NPC library, primary screen (AID 1117326; in the data active means nuclear beta-catenin stimulation mostly above about 4.2%, no sharp cut-off; inactive means mostly below about 10%); conditions: stronger effect = higher value
[2] = stimulators of insulin release from INS-1E, primary screen, cell-based, 5 mM glucose, NPC library (AID 1117329;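 active means compound raises insulin release from rat beta cells at 5 mM glucose, no numeric limit stated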); conditions: rat INS-1E insulin secretion, at 10 µM, stronger effect = higher value
[3] = growth inhibition of GSK3B-pretreated HCT116 cells – cell-based, CellTiter-Glo, 0.2 to 20 µM (AID 1117336;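 active means compounds lowering colon cancer cell viability after pretreatment blocking the GSK3B kinase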); conditions: HCT116 viability after GSK3B inhibitor, at 20 µM, stronger effect = higher value
[4] = inhibition of endothelial tube formation, primary screen, imaging, VEGF stimulated, CD31 staining, tube area, NPC library (AID 1117340;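 active means compound that reduces growth-factor-driven endothelial tube area in a mixed cell culture, no cutoff stated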); conditions: VEGF-stimulated ADSC/ECFC co-culture, at 10 µM, stronger effect = higher value
[5] = GLP1 release stimulators, primary, NCI-H716, NPC library (AID 1117341;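 active means compound raises GLP1 secretion from the human gut endocrine cells, with no numeric limit stated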); conditions: NCI-H716 cells, at 10 µM, stronger effect = higher value
[6] = HCT116 colon cancer cell growth inhibition, primary screen, CellTiter-Glo luminescence, NPC library (AID 1117342;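 active means compounds that lower survival of HCT116 colon cancer cells in the luminescence readout, no numeric limit stated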); conditions: at 20 µM (top of the series)
[7] = reduced SW480 viability measured with CellTiter-Glo, NPC library, primary (AID 1117343;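 active means compounds that lower viability of the colon cancer cells in the luminescence readout, with no numeric limit stated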); conditions: CellTiter-Glo luminescence; at 20 µM (top of the series)
[8] = NPC library primary testing for decreased DLD-1 cell viability via CellTiter-Glo (AID 1117346;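 active means compounds that lower survival of DLD-1 colon cancer cells in the luminescence readout, no cutoff given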); conditions: DLD-1 viability, CellTiter-Glo luminescence; at 20 µM (top of the series)
[9] = target: 6-phosphogluconate dehydrogenase, decarboxylating (Homo sapiens) (UniProt P52209); assay: inhibition of human phosphogluconate dehydrogenase – biochemical, recombinant enzyme, NADPH absorbance, primary screen (AID 1159550;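 active means at least 20% inhibition of 6-phosphogluconate dehydrogenase activity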); conditions: recombinant 6PGD, NADPH absorbance 341 nm; at 10 µM; stronger effect = higher value
6-phosphogluconate dehydrogenase, decarboxylating (Homo sapiens), sequence (P52209 whole entry, looked up): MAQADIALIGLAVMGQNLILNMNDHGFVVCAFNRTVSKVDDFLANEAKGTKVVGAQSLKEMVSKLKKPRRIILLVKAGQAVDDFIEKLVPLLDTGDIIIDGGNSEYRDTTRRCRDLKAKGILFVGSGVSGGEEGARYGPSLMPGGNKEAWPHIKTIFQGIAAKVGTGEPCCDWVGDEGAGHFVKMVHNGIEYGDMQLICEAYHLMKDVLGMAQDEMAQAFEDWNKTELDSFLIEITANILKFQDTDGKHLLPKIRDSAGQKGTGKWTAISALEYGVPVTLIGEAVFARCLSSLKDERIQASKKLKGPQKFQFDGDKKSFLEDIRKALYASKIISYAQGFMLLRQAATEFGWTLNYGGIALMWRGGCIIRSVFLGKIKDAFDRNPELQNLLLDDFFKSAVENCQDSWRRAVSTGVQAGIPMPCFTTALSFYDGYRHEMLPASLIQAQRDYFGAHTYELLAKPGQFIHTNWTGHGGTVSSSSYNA

[10] = MELAS cybrid and Rieske KO viability enhancers – cell-based, MELAS cybrids, Rieske KO mouse fibroblasts, CellTiter-Glo, primary screen (AID 1508586); conditions: low glucose;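 further: z relative to plate mean and SD of compound and empty wells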
[11] = target: NAD(+) hydrolase SARM1 (Homo sapiens) (UniProt Q6SZW1); assay: blocking NAD cleavage by SARM1 SAM-TIR – cell lysate, NAD-Glo luminescence (AID 1508614;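 active means compound whose remaining NAD level is above about 45 nM, limit read from the data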); conditions: SAM-TIR HEK293T lysate NADase, at 1 µM, stronger effect = higher value
NAD(+) hydrolase SARM1 (Homo sapiens), sequence (Q6SZW1 whole entry, looked up, the tested form may be a part): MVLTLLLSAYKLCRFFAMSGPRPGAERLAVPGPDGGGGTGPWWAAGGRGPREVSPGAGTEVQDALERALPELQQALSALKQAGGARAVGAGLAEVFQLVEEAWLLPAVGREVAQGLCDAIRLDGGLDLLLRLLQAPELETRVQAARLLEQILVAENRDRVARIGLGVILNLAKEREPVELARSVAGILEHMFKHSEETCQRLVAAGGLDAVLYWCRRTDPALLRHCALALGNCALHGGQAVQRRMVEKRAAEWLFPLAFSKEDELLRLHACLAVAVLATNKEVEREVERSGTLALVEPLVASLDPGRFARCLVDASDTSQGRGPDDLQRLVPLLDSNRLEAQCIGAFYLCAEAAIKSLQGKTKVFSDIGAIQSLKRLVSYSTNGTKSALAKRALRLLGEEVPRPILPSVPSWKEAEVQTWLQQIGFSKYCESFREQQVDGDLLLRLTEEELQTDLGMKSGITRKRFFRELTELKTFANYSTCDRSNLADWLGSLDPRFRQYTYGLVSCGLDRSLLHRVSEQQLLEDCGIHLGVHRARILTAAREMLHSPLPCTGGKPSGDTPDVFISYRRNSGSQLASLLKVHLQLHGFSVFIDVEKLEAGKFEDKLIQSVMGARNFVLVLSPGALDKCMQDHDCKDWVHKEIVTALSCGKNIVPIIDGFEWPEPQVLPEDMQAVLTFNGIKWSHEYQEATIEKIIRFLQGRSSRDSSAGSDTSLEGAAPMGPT

[12] = target: Mitogen-activated protein kinase 7 (Homo sapiens) (UniProt Q13164); assay: Gal4-ERK5 driven luciferase induction – cell-based, HTS, primary screen (AID 1508626;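 active means luciferase signal above three times the same-plate solvent-only control wells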;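 further: luciferase driven by Gal4-ERK5 fusion binding five Gal4 sites before minimal TATA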); conditions: HeLa Gal4-ERK5 transactivation, 18 h, at 5 µM, stronger effect = higher value
Mitogen-activated protein kinase 7 (Homo sapiens), sequence (Q13164 whole entry, looked up, the tested form may be a part): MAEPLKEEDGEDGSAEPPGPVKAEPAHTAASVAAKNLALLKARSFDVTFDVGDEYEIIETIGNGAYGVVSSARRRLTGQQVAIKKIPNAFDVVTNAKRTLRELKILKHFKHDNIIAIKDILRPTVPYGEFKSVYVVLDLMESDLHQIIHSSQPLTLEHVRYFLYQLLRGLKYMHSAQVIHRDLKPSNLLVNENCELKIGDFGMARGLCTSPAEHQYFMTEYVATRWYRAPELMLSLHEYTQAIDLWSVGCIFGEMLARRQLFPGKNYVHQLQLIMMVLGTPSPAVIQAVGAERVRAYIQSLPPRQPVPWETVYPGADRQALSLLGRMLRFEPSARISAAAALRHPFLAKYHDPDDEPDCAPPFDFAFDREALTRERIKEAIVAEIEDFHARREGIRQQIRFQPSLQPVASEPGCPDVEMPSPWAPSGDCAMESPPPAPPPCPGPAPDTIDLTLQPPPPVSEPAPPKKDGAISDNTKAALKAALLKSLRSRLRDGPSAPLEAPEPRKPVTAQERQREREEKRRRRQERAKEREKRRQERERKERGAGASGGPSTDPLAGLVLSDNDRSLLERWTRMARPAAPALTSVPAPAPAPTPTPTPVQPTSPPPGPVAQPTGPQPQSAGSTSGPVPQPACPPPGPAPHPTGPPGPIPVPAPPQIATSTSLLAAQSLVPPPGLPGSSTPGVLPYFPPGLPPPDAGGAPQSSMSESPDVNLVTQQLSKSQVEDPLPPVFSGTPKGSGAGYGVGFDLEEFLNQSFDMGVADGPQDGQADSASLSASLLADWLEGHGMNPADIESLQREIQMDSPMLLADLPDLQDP

[13] = modulation of C. elegans fzo-1 (AID 1259413; call rule not given here;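 further: fzo-1 mutant C. elegans worms in liquid wells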); conditions: C. elegans fzo-1 modulator screen, mean read-out; stronger effect = higher value
[14] = EMT-state selective cytotoxicity in co-culture – imaging, PC-3E GFP, TEM4-18 mCherry, primary screen (AID 1345086;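 active means compounds killing one labelled cell type while sparing the other, by normalised counts and ratio limits, not self-fluorescent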;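 on all read-outs here: cells exposed to compound for 72 h before imaging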;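 on red/green cell ratio (normalised): normalised mesenchymal count divided by normalised epithelial count so high means epithelial killing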); conditions: PC-3E GFP / TEM4-18 mCherry co-culture, imaging cell counts, at 1 µM; for red/green cell ratio (normalised): actives lie on both sides, counts scaled to control wells, 1 = unselective
[15] = tested on: F380Y; assay: BK channel mutant inhibitors and activators – cell-based, U2OS BacMam, thallium flux, beta subunits, selectivity assay, profiling panel (AID 1259406;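 active means thallium flux through the channel raised or lowered by more than 3 SD from vehicle-only wells, actives on both sides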;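 further: initial slope of Thallos dye fluorescence rise after thallium is added; log ratio against the mean of 0.3% DMSO vehicle wells on the same plate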); conditions: U2OS BacMam BK variants, at 30 µM
[16] = tested on: F380Y/beta1; assay: as above; conditions: U2OS BacMam BK variants, at 30 µM
[17] = tested on: F380Y/beta2Delta; assay: as above; conditions: U2OS BacMam BK variants, at 30 µM
[18] = MELAS cybrid survival, CellTiter-Glo 48 h, stronger effect = higher value
[19] = Rieske KO mouse fibroblast survival, CellTiter-Glo 72 h
[20] = measured here: epithelial PC-3E GFP cell survival
[21] = measured here: mesenchymal TEM4-18 mCherry cell survival

c1ccc([C@H]2CN3CCSC3=N2)cc1
-0.5%: nuclear beta-catenin stimulation ([1]; stimulation, at 2 µM)
-0.0854 and -1.67: z-score [10, 19]
inactive: nuclear beta-catenin stimulation ([1]; at 10 µM) -0.8% | insulin secretion stimulation [2] 0.8% | viability decrease [3] -1.75% | tube area decrease [4] 2.3% | GLP1 secretion stimulation [5] -1.2% | inhibition of viability [6] -2.5% | viability decrease (inhibition) [7] -10.8% | viability decrease (inhibition) [8] -6.9% | inhibition [9] -3.99% | z-score [10, 18] -0.321 and -0.38 | remaining NAD [11] 10 nM | luciferase signal [12] 44 AU

CCCCCN=C(N)N/N=C/c1c[nH]c2ccc(OC)cc12
5.8%: nuclear beta-catenin stimulation ([1]; stimulation, at 2 µM)
1.08: normalised cell number [14, 21]
active: insulin secretion stimulation [2] 57.5% | viability decrease [3] 118% | tube area decrease [4] 111% | GLP1 secretion stimulation [5] 53.2% | inhibition of viability [6] 125% | viability decrease (inhibition) [7] 159% | viability decrease (inhibition) [8] 102%
1.74: z-score [10, 19]
inactive: nuclear beta-catenin stimulation ([1]; at 10 µM) -2.1% | inhibition [9] -7.67% | mean signal [13] 250 | red/green cell ratio (normalised) [14] 1.12 | z-score [10, 18] 0.364 | remaining NAD [11] 10 nM | luciferase signal [12] 68 AU
0.96: normalised cell number [14, 20]

CC(=O)c1cc2ccccc2s1
inactive: nuclear beta-catenin stimulation ([1]; at 10 µM) 2.1% | insulin secretion stimulation [2] -1.3% | viability decrease [3] 32.7% | tube area decrease [4] -3.8% | GLP1 secretion stimulation [5] 0.1% | inhibition of viability [6] 31.2% | viability decrease (inhibition) [7] 32.8% | viability decrease (inhibition) [8] 26.6%
1.1%: nuclear beta-catenin stimulation ([1]; stimulation, at 2 µM)

c1ccc(CC2=NCCN2)cc1
1%: nuclear beta-catenin stimulation ([1]; stimulation, at 2 µM)
inactive: nuclear beta-catenin stimulation ([1]; at 10 µM) 0.4% | insulin secretion stimulation [2] -1% | viability decrease [3] -3.85% | tube area decrease [4] -0.5% | GLP1 secretion stimulation [5] 1.9% | inhibition of viability [6] -10.6% | viability decrease (inhibition) [7] 15.1% | viability decrease (inhibition) [8] 5.35% | inhibition [9] -8.93% | mean signal [13] 271 | red/green cell ratio (normalised) [14] 1.19 | z-score [10, 18] -0.147 and 0.373 | remaining NAD [11] 10 nM | luciferase signal [12] 44 AU | log fold change Tl+ flux [15] 0.00977 | log fold change Tl+ flux [16] 0.0105 | log fold change Tl+ flux [17] -0.0174
0.88: normalised cell number [14, 20]
1.04: normalised cell number [14, 21]
-0.183 and 0.131: z-score [10, 19]

CN1C(C(=O)Nc2ccccn2)=C(O)c2ccccc2S1(=O)=O
0.96: normalised cell number [14, 20]
inactive: nuclear beta-catenin stimulation ([1]; at 10 µM) 6.3% | insulin secretion stimulation [2] -2.9% | viability decrease [3] -12.7% | tube area decrease [4] 3.1% | GLP1 secretion stimulation [5] 1.4% | inhibition of viability [6] -10.9% | viability decrease (inhibition) [7] 15.6% | viability decrease (inhibition) [8] 12.8% | inhibition [9] 7.63% | mean signal [13] 261 | red/green cell ratio (normalised) [14] 1.3 | z-score [10, 18] -0.176 and -0.255 and -0.0452 | remaining NAD [11] 10 nM | luciferase signal [12] 56 AU | log fold change Tl+ flux [15] 0.0868 | log fold change Tl+ flux [16] 0.0287 | log fold change Tl+ flux [17] 0.0109
0.5%: nuclear beta-catenin stimulation ([1]; stimulation, at 2 µM)
0.725 and -0.177 and -0.896: z-score [10, 19]
1.24: normalised cell number [14, 21]
